Active and inactive are the calls of the source. The calls were made as follows: active = hit-call score of the fitted dose curve at least 0.9, where 1 is the maximum; inactive = score below 0.9.
Key:
Conditions in all cases: mRNA level, 48 h; actives raise or lower the signal
[1] = read-out: ABC Transporter (ABCB1), ABCB1 (gene 5243); test: LTEA_HepaRG_ABCB1: Life Technologies and Expression Analysis (LTEA) Assay for ABC Transporter (ABCB1) using HepaRG (AID 2283460)
In short: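 HepaRG cells exposed in duplicate for 48 h in serum-free induction medium to eight half-log concentrations up to 100 uM in 0.5% DMSO. ABCB1 mRNA quantified by qRT-PCR, normalised to ACTB, GAPDH and POLR2A; fitted bidirectionally versus DMSO.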

[2] = read-out: growth arrest and DNA damage 45 (GADD45B), GADD45B (gene 4616); test: LTEA_HepaRG_GADD45B: Life Technologies and Expression Analysis (LTEA) Assay for growth arrest and DNA damage 45 (GADD45B) using HepaRG (AID 2283461)
In short: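 Differentiated human HepaRG cells in serum-free induction medium exposed 48 h in duplicate to eight concentrations, top 100 uM, half-log steps, 0.5% DMSO. GADD45B mRNA by TaqMan qRT-PCR, normalized to ACTB, GAPDH, POLR2A; bidirectional fit versus DMSO.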

[3] = read-out: ABC Transporter (ABCC3), ABCC3 (gene 8714); test: LTEA_HepaRG_ABCC3: Life Technologies and Expression Analysis (LTEA) Assay for ABC Transporter (ABCC3) using HepaRG (AID 2283462)
In short: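 Differentiated human HepaRG cells exposed 48 h in serum-free induction medium, 0.5% DMSO vehicle, 8-point half-log series to 100 uM in duplicate. ABCC3 mRNA by qRT-PCR, normalised to ACTB, GAPDH, POLR2A; bidirectional fit vs DMSO.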

[4] = read-out: ABC Transporter (ABCB11), ABCB11 (gene 8647); test: LTEA_HepaRG_ABCB11: Life Technologies and Expression Analysis (LTEA) Assay for ABC Transporter (ABCB11) using HepaRG (AID 2283463)
In short: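 Differentiated human HepaRG cells in serum-free induction medium, dosed in duplicate for 48 h. Eight-point half-log series from 100 uM in 0.5% DMSO; ABCB11 mRNA by qRT-PCR, normalized to ACTB, GAPDH, POLR2A, fitted bidirectionally versus DMSO.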

[5] = read-out: ABC Transporter (ABCC2), ABCC2 (gene 1244); test: LTEA_HepaRG_ABCC2: Life Technologies and Expression Analysis (LTEA) Assay for ABC Transporter (ABCC2) using HepaRG (AID 2283464)
In short: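 Differentiated HepaRG cells in serum-free induction medium exposed 48 h to eight half-log concentrations up to 100 uM, 0.5% DMSO, in duplicate. ABCC2 mRNA measured by qRT-PCR (TaqMan, Fluidigm), normalized to ACTB, GAPDH and POLR2A. Fitted in both directions against DMSO.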

[6] = read-out: Broad substrate specificity ATP-binding cassette transporter ABCG2 (Homo sapiens) (UniProt Q9UNQ0); test: LTEA_HepaRG_ABCG2: Life Technologies and Expression Analysis (LTEA) Assay for ABC Transporter (ABCG2) using HepaRG (AID 2283465)
In short: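 Differentiated HepaRG cells were exposed for 48 h in serum-free induction medium to 8 half-log concentrations, top 100 uM, in 0.5% DMSO. ABCG2 mRNA was measured by qRT-PCR, normalized to ACTB, GAPDH and POLR2A, with bidirectional fitting versus DMSO.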

[7] = read-out: ATP-citrate lyase (ACLY), ACLY (gene 47); test: LTEA_HepaRG_ACLY: Life Technologies and Expression Analysis (LTEA) Assay for ATP-citrate lyase (ACLY) using HepaRG (AID 2283466)
In short: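 Differentiated HepaRG cells exposed 48 h in serum-free induction medium to eight half-log concentrations up to 100 uM in 0.5% DMSO, duplicates. Transcript measured by Fluidigm TaqMan qRT-PCR, normalized to ACTB, GAPDH, POLR2A; bidirectional fit versus DMSO.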

[8] = read-out: Peroxisomal acyl-coenzyme A oxidase 1 (ACOX1) gene, ACOX1 (gene 51); test: LTEA_HepaRG_ACOX1: Life Technologies and Expression Analysis (LTEA) Assay for Peroxisomal acyl-coenzyme A oxidase 1 (ACOX1) gene using HepaRG (AID 2283467)
In short: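 HepaRG cells, plated 48 h then switched to serum-free induction medium, were exposed in duplicate for 48 h to 8-point half-log concentrations up to 100 uM in 0.5% DMSO. ACOX1 mRNA was measured by qRT-PCR, normalized to ACTB/GAPDH/POLR2A, and fitted bidirectionally versus DMSO.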

[9] = read-out: Alkaline Phosphatase, Placental (ALPP) gene, ALPP (gene 250); test: LTEA_HepaRG_ALPP: Life Technologies and Expression Analysis (LTEA) Assay for Alkaline Phosphatase, Placental (ALPP) gene using HepaRG (AID 2283468)
In short: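 HepaRG cells plated 48 h, then exposed in duplicate for 48 h in serum-free induction medium to 8-point half-log series from 100 uM in 0.5% DMSO. ALPP mRNA by TaqMan qRT-PCR, normalized to ACTB/GAPDH/POLR2A; bidirectional fit versus DMSO.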

[10] = read-out: Bcl-2 (BAD) gene, BAD (gene 572); test: LTEA_HepaRG_BAD: Life Technologies and Expression Analysis (LTEA) Assay for Bcl-2 (BAD) gene using HepaRG (AID 2283469)
In short: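 Differentiated HepaRG cells were exposed in duplicate in 0.5% DMSO for 48 h to eight-point half-log concentrations up to 100 uM. BAD mRNA was measured by Fluidigm TaqMan qRT-PCR, normalized to ACTB, GAPDH and POLR2A, and fitted bidirectionally against DMSO.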

[11] = read-out: Bcl-2 (BAX) gene, BAX (gene 581); test: LTEA_HepaRG_BAX: Life Technologies and Expression Analysis (LTEA) Assay for Bcl-2 (BAX) gene using HepaRG (AID 2283470)
In short: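 HepaRG (human liver), 48 h exposure, duplicate wells. 8-pt curve, half-log from 100 uM, 0.5% DMSO. BAX transcript by TaqMan qRT-PCR; ACTB/GAPDH/POLR2A normalization; gain or loss vs DMSO baseline.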

[12] = read-out: adenosine kinase (ADK) gene, ADK (gene 132); test: LTEA_HepaRG_ADK: Life Technologies and Expression Analysis (LTEA) Assay for adenosine kinase (ADK) gene using HepaRG (AID 2283471)
In short: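 Differentiated HepaRG cells dosed 48 h in serum-free induction medium, 0.5% DMSO vehicle, eight half-log concentrations from 100 uM, in duplicate. ADK mRNA by TaqMan qRT-PCR normalised to ACTB, GAPDH, POLR2A; bidirectional fit versus DMSO.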

[13] = read-out: Alpha-fetoprotein (AFP) gene, AFP (gene 174); test: LTEA_HepaRG_AFP: Life Technologies and Expression Analysis (LTEA) Assay for Alpha-fetoprotein (AFP) gene using HepaRG (AID 2283472)
In short: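 HepaRG, single lot; 48 h post-plating -> serum-free induction medium; cpd 8-pt, 100 uM top, half-log, 0.5% DMSO, duplicate, 48 h. RNA -> qRT-PCR AFP, norm ACTB/GAPDH/POLR2A. Bidirectional fit vs DMSO.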

[14] = read-out: BCL2L11 (gene 10018); test: LTEA_HepaRG_BCL2L11: Life Technologies and Expression Analysis (LTEA) Assay for Bcl-2 (BCL2L11) gene using HepaRG (AID 2283473)
In short: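 Differentiated human HepaRG cells were exposed 48 h in serum-free induction medium to eight half-log concentrations up to 100 uM in 0.5% DMSO, in duplicate. BCL2L11 mRNA was quantified by TaqMan qRT-PCR, normalized to ACTB, GAPDH and POLR2A; induction or repression fitted versus DMSO.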

[15] = read-out: Apolipoprotein A-V (APOA5) gene, APOA5 (gene 116519); test: LTEA_HepaRG_APOA5: Life Technologies and Expression Analysis (LTEA) Assay for Apolipoprotein A-V (APOA5) gene using HepaRG (AID 2283474)
In short: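 Differentiated HepaRG cells in serum-free induction medium, exposed 48 h in duplicate to eight half-log concentrations topping at 100 uM (0.5% DMSO). APOA5 mRNA by Fluidigm TaqMan qRT-PCR, normalized to ACTB, GAPDH and POLR2A; bidirectional fit versus DMSO.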

[16] = read-out: Apoptosis regulator Bcl-2 (Homo sapiens) (UniProt P10415); test: LTEA_HepaRG_BCL2: Life Technologies and Expression Analysis (LTEA) Assay for Bcl-2 gene using HepaRG (AID 2283475)
In short: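 HepaRG, plated 48 h then switched to serum-free induction medium; dosed 48 h, 8 conc. (max 100 uM, half-log steps), duplicate, 0.5% DMSO. Lysis in RLT, RNA isolated, TaqMan qRT-PCR for BCL2; ACTB/GAPDH/POLR2A normalisation; bidirectional fit vs DMSO.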

[17] = read-out: Bcl-2 (BID) gene, BID (gene 637); test: LTEA_HepaRG_BID: Life Technologies and Expression Analysis (LTEA) Assay for Bcl-2 (BID) gene using HepaRG (AID 2283476)
In short: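 Transcript levels of BID, measured by qRT-PCR and normalized to three housekeeping genes, were fitted bidirectionally against DMSO controls. Cells were HepaRG, dosed 48 h at up to 100 uM.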

[18] = read-out: Caspase-3 (Homo sapiens) (UniProt P42574); test: LTEA_HepaRG_CASP3: Life Technologies and Expression Analysis (LTEA) Assay for cysteine-aspartic acid protease (CASP3) using HepaRG (AID 2283477)
In short: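 Differentiated HepaRG cells, plated 48 h, were treated in duplicate in serum-free induction medium for 48 h with eight half-log concentrations up to 100 uM in 0.5% DMSO. CASP3 mRNA measured by qRT-PCR, normalized to ACTB, GAPDH, POLR2A.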

[19] = read-out: Cytochrome P450 (CYP24A1), CYP24A1 (gene 1591); test: LTEA_HepaRG_CYP24A1: Life Technologies and Expression Analysis (LTEA) Assay for Cytochrome P450 (CYP24A1) using HepaRG (AID 2283478)
In short: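 HepaRG cells plated 48 h, then exposed in duplicate in serum-free induction medium for 48 h to 8-point half-log series from 100 uM in 0.5% DMSO. CYP24A1 mRNA by Fluidigm qRT-PCR, normalized to ACTB, GAPDH, POLR2A; bidirectional fit versus DMSO.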

[20] = read-out: Cytochrome P450 (CYP1A2), CYP1A2 (gene 1544); test: LTEA_HepaRG_CYP1A2: Life Technologies and Expression Analysis (LTEA) Assay for Cytochrome P450 (CYP1A2) using HepaRG (AID 2283479)
In short: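 Differentiated human HepaRG cells in serum-free induction medium exposed 48 hours in duplicate to 8 half-log concentrations from 100 uM, 0.5% DMSO. CYP1A2 mRNA quantified by qRT-PCR, normalized to ACTB, GAPDH and POLR2A; bidirectional fitting versus DMSO.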

Measured: AC50

Broad substrate specificity ATP-binding cassette transporter ABCG2 (Homo sapiens), sequence (Q9UNQ0 whole entry, looked up): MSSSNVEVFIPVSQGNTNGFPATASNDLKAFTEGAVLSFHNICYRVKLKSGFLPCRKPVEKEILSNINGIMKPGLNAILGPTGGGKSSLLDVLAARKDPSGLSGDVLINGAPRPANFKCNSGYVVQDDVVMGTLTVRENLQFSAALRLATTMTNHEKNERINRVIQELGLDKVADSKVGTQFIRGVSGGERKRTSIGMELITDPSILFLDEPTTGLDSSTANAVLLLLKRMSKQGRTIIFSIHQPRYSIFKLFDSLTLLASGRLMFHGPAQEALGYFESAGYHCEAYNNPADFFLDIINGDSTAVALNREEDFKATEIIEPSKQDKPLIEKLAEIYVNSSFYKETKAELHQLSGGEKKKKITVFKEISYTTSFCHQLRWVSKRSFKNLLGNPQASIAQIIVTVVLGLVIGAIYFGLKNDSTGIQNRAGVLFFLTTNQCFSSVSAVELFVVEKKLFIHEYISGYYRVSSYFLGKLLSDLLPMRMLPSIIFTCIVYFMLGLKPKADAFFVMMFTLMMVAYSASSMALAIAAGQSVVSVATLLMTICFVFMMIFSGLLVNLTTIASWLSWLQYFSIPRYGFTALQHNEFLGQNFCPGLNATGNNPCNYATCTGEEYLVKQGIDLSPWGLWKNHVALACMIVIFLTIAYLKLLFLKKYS
Apoptosis regulator Bcl-2 (Homo sapiens), sequence (P10415 whole entry, looked up): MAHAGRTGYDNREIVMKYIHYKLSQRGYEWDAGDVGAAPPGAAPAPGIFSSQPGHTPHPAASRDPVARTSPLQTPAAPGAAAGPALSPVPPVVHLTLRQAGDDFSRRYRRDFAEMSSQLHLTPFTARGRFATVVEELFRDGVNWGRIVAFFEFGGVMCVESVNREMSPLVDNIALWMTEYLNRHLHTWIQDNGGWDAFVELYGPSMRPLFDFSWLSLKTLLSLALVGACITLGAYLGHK
Caspase-3 (Homo sapiens), sequence (P42574 whole entry, looked up): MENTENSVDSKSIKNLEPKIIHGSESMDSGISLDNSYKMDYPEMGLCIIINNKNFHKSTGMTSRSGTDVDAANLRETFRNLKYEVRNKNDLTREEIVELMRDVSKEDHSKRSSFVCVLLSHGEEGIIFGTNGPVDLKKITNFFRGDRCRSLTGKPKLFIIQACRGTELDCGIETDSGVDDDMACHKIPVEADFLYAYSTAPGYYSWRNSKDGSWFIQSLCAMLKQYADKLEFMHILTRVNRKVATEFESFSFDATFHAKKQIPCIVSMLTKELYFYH

CCOc1cc(C(C)(C)C)ccc1C1COC(c2c(F)cccc2F)=N1 (stereo not drawn)
active: [1] 6.97 µM | [5] 8.66 µM | [6] 9.15 µM | [13] 25.7 µM
inactive: all other assays above

COc1cc(Cl)c(OC)cc1Cl
active: [20] 50 µM
not listed: [5] | [19]
inactive: all other assays above

Nc1cnn(-c2ccccc2)c(=O)c1Cl
active: [20] 80.6 µM
inactive: all other assays above

CC(C)N1C(=O)c2ccccc2NS1(=O)=O
inactive: all assays above

CSC(=O)c1c(C(F)F)nc(C(F)(F)F)c(C(=O)SC)c1CC(C)C
active: [4] 49.8 µM | [5] 9.66 µM | [7] 77.9 µM | [9] 49.8 µM | [13] 49.8 µM | [16] 49.8 µM
inactive: all other assays above

CCN(CC)C(=O)C(C)Oc1cccc2ccccc12 (stereo not drawn)
active: [4] 50 µM | [6] 50 µM | [8] 69.8 µM | [9] 84.3 µM | [13] 73.6 µM | [15] 79.3 µM | [20] 26.4 µM
inactive: all other assays above

CCSC(=O)N1CCCCCC1
inactive: all assays above

COc1ccc(-c2ccccc2)cc1NNC(=O)OC(C)C
active: [20] 74.5 µM
inactive: all other assays above

Clc1cccc(C(Cl)(Cl)Cl)n1
inactive: all assays above

COP(=O)(OC)O/C(C)=C/C(=O)N(C)C
active: [4] 11 µM
inactive: all other assays above

CCCCC(O)(Cn1cncn1)c1ccc(Cl)cc1Cl (stereo not drawn)
inactive: [2] | [6] | [10] | [12] | [14] | [17] | [18] | [19]
active: [1] 11.8 µM | [3] 50 µM | [4] 68.6 µM | [5] 79.9 µM | [7] 12.3 µM | [8] 69.4 µM | [9] 73.3 µM | [11] 74.6 µM | [13] 68.4 µM | [15] 65.6 µM | [16] 59.5 µM | [20] 87.4 µM

COC(=O)NC(=S)Nc1ccccc1NC(=S)NC(=O)OC
active: [1] 17.4 µM | [5] 35.4 µM | [20] 39 µM
inactive: all other assays above

COP(=S)(OC)SCn1nnc2ccccc2c1=O
active: [6] 15.5 µM | [20] 33.6 µM
inactive: all other assays above
